12-LOX inh – Primary qHTS assay for inhibitors of human arachidonate 12S-lipoxygenase (ALOX12): Round 2; Polyunsaturated fatty acid lipoxygenase ALOX12 (Homo sapiens), P18054; purified 12hLO, xylenol orange hydroperoxide absorbance; Potency, µM (doses to about 108 µM), for the others: at the top dose activity change, negative = inhibition, most hits filed as inhibitors; 1.1% of 580,000 active; AID 1671190, 2021; note: potency is the fitted concentration of half-maximal effect
Target sequence (P18054 whole entry, looked up): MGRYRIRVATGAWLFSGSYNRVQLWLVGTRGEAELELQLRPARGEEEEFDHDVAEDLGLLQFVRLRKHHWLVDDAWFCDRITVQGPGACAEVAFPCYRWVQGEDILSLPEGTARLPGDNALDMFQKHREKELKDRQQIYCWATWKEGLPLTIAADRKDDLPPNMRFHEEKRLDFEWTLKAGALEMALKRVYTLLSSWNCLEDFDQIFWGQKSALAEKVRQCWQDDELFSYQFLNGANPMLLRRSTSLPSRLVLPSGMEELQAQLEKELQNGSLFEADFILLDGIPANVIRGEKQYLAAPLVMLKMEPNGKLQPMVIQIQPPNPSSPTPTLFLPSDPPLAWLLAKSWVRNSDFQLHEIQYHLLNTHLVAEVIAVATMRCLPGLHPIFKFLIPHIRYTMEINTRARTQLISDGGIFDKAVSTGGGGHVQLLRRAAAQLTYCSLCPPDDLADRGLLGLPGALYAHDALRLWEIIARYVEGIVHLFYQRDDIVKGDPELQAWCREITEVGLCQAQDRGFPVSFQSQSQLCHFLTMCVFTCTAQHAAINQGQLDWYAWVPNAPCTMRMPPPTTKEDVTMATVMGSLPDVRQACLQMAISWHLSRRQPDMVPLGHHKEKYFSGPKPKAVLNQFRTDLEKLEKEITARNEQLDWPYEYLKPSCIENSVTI
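Purified human 12hLO at 150 nM in 25 mM Hepes, 0.01% Triton X-100, pH 7.0, preincubated 15 min at room temperature with compound. Reaction started with 40 uM arachidonic acid, 30 min at room temperature. Hydroperoxide measured by Fe-xylenol orange, 573/405 nm absorbance ratio.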
IL1B secr inh – qHTS for Inhibitors of Inflammasome Signaling: IL-1-beta AlphaLISA Primary Screen | THP-1 LPS/ATP IL-1B secretion, AlphaLISA, 16 h; active compounds read low | 4.7% of 360,000 active | activity change, % at 57.5 µM; in the data active = activity change below about -50%; inconclusive = mostly about -30% to -49%
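Secreted IL-1B measured by AlphaLISA bead assay after 16 h compound exposure of THP-1 cells; compounds (final up to 57.5 uM) added 1 h before LPS (250 ng/mL) and ATP (1.25 mM) stimulation; lower signal means less secretion.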
HT1080 IDH1KD tx – qHTS for induction of synthetic lethality in tumor cells producing 2HG: qHTS for the HT-1080-IDH1KD cell line. HT-1080 IDH1 knockdown viability, ATP luminescence, 48 h. 2% of 360,000 active. AID 686971, 2013. Potency, µM (highest dose often 46.1 µM), without a hit: at the top dose activity, negative = toxicity, most hits filed as cytotoxic;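 note: potency is the fitted concentration of half-maximal effect; 0% = DMSO wells and -100% = cell-free medium wells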
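In this qHTS, HT-1080 cells depleted of IDH1 are exposed for 48 h at 37 °C to compound titrations. Toxicity is scored from CellTiter-Glo luminescence, with DMSO as full viability and medium alone as none.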
HT1080NT lethal – qHTS for induction of synthetic lethality in tumor cells producing 2HG: qHTS for the HT-1080-NT fibrosarcoma cell line; Potency, µM (series often up to 46.1 µM), without a hit: top-dose activity, negative = less viability, most hits filed as cytotoxic; HT-1080-NT fibrosarcoma viability, CellTiter-Glo ATP luminescence, 48 h; AID 686970, 2013; 1.6% of 360,000 active;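 note: NT is the 2HG producing partner of a matched IDH1 knockdown line; potency is the fitted concentration of half-maximal effect; 0% = DMSO-treated cells and -100% = media-only wells without cells; nearly all actives have a fitted effect of over 55% in size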
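750 cells/well, RPMI + 5% FBS; 2 h settle, compound pin-transfer, 48 h at 37 degrees C. CellTiter-Glo 10 min RT, luminescence. Normalized to DMSO and media-only wells.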
TDP1 cell noCPT – qHTS for Inhibitors of human tyrosyl-DNA phosphodiesterase 1 (TDP1): qHTS in cells in absence of CPT. DT40 Tdp1-/- hTDP1 cells, no CPT, ATP luminescence, 48 h. Potency, µM (series often up to 46.2 µM), for inactives: at the top dose activity change, negative = growth inhibition, hits mostly inhibitors. 15% of 420,000 active. AID 686978, 2013; note: potency is the fitted concentration of half-maximal effect; nearly all actives have a fitted effect of over 55% in size
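Stably hTDP1-transfected Tdp1-null chicken DT40 cells were treated with library compounds minus camptothecin and grown for at least 48 hr at 37 °C, after which cellular ATP was quantified by luminescence.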
TDP1 cell CPT – qHTS for Inhibitors of human tyrosyl-DNA phosphodiesterase 1 (TDP1): qHTS in cells in presence of CPT; chicken DT40 Tdp1-/-;hTDP1 cells + 20 nM CPT, ATP luminescence, 48 h; Potency, µM (titrated, usually from 46.2 µM), for inactives: at the top dose activity change, negative = growth inhibition, actives largely listed as inhibitors; 12% of 420,000 active; note: potency is the fitted concentration of half-maximal effect; nearly all actives have a fitted effect of over 55% in size
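Chicken DT40 Tdp1-/- cells stably complemented with human TDP1 were seeded at 400 cells/well in medium containing 20 nM camptothecin, exposed to pin-transferred compounds, and grown at 37 °C for at least 48 hr. Viability was read as ATP luminescence.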
Numbers without * were called inactive; ? = inconclusive; . = not tested or not shown; [ ] = remark or other dose. The full list was thinned out, with hits kept by preference. Unless noted, calls come from the whole dose curve; as a rule, active = well fitted curve in the direction sought with a large enough effect; inconclusive = small, poorly fitted or top-dose-only effect, or another doubt; inactive = no such curve, though single readings can be large; an effect the other way counts as inactive or inconclusive. Unless noted, % is set by controls: 0 for no effect and ±100 for the full control effect.

SMILES	12-LOX inh	IL1B secr inh	HT1080 IDH1KD tx	HT1080NT lethal	TDP1 cell noCPT	TDP1 cell CPT
Cc1cc(Cl)ccc1N(CC(=O)NCCN1CCOCC1)S(=O)(=O)c1ccccc1	10%	.	.	.	.	.
CCn1ncc(Br)c1C(=O)Nc1ccc(F)cc1F	2%	1	1%	7%	?	2%
CCS(=O)(=O)N1CCc2cc(C(=O)NCc3ccccc3Cl)ccc21	-23%	.	.	.	?	?
COc1ccc(NS(=O)(=O)c2cc([N+](=O)[O-])ccc2N/N=C\c2c(C)[nH]c3ccccc23)cc1	9%	-1	-4%	-3%	?	16µM*
C[C@H](O)C#Cc1cnc2c(c1)C(=O)N([C@H](C)CO)C[C@@H](C)[C@H](CN(C)C(=O)Nc1ccc(C(F)(F)F)cc1)O2	-21%	?	12%	-3%	7.3µM*	12µM*
O=C(CCNS(=O)(=O)c1ccccc1C(F)(F)F)N1CCN(C(c2ccccc2)c2ccccc2)CC1	2%	-4	-10%	-4%	8.2µM*	12µM*
CN(C)CCCN(C(=O)c1cc2cc([N+](=O)[O-])ccc2s1)c1nc2cc3c(cc2s1)OCCO3	-3%	0	?	?	2.3µM*	1.3µM*
CCNC(=S)N(CCc1c(C)[nH]c2ccc(C)cc12)Cc1cccnc1	31%	-1	-2%	-3%	29µM*	?
O=C(c1ccc(N2CC3CC(C2)[C@H]2CCCC(=O)N2C3)nc1)N1CCC(Cc2ccccc2)CC1 (some centres undefined)	14%	.	.	.	.	.
CC(=O)NCC(=O)N1CCCC(n2cc(-c3nc(-c4ccccc4)no3)nn2)C1 (centres undefined)	19%	.	.	.	.	.
CC(=O)c1cccc(-c2ccnc3c2CC(C(=O)NCc2cccs2)O3)c1 (centres undefined)	1%	90	?	?	0.73µM*	0.73µM*
COc1cccc(CC(=O)N2CCC(Cn3c(C)cnc3C3CCC3)CC2)c1	58%	.	.	.	.	.
COc1cccc(N2CCN(S(=O)(=O)c3ccc(-c4cnc(C5CC5)o4)cc3)CC2)c1	6%	23	0%	-4%	0%	-20%
CSc1nsc(SCC(=O)NCc2ccc(F)cc2)n1	8%	.	.	.	.	.
CC(=O)Nc1cc(NC(=O)Cc2nc(-c3ccccc3)oc2C)ccc1F	3%	.	.	.	.	.
CC(C)C[C@@H](CO)N(Cc1ccccc1)S(=O)(=O)N(Cc1ccccc1)[C@H](CO)CC(C)C	.	-79*	?	?	13µM*	13µM*
O=C(NCCc1ccccn1)c1cccc(NS(=O)(=O)c2ccc3c(c2)OCCO3)c1	-31%	.	.	.	.	.
COc1ccc(C(=O)Oc2cccc3c(OC)ccc(C=O)c23)cc1OC	-8%	.	.	.	.	.
O=C(N/N=C/c1cc(Cl)ccc1O)c1cccnc1	2%	234	?	?	1µM*	0.92µM*
CCOC1(OCC)C(c2ccc(N)cc2)C(C#N)(C#N)C1(OCC)OCC (centres undefined)	13%	-7	0%	8%	-27%	-19%
Cc1ccccc1CN1Cc2nc(N3CCCC3)ccc2OCC1=O	-6%[176 µM]	.	.	.	.	.
CN(C)CCNc1nc(-c2ccco2)c2c(c1C#N)CC(C)(C)OC2	-6%	7	-9%	-13%	-17%	-29%
O=C(Nc1nccs1)c1ccccn1	2%	-10	-4%	3%	3%	?
C/C=C1\NC(=O)[C@H](CC(N)=O)N(C)C(=O)C([C@@H](C)O)NC(=O)C(CCCc2ccc(OC)cc2)NC(=O)[C@H](C(C)C)NC(=O)/C(=C\C)NC(=O)[C@H](O)[C@@H](C[C@@H](O)CCCCCCC)NC(=O)[C@H](C)NC(=O)CN(C)C(=O)[C@H](CCC(N)=O)NC1=O (some centres undefined)	8%	50	?	-29%	8.2µM*	7.3µM*
CCCOc1ccc(C(=O)NNC(=S)NC(=O)CC)cc1	?	55	10µM*	?	2.6µM*	4.6µM*
SMILES	12-LOX inh	IL1B secr inh	HT1080 IDH1KD tx	HT1080NT lethal	TDP1 cell noCPT	TDP1 cell CPT
O=C1NC(=Nc2ccccc2Cl)S/C1=C\c1cc([N+](=O)[O-])ccc1O	32µM*	-26	-2%	-2%	-13%	-8%
COc1cc(/C=C2/C(=O)NN(c3ccc(F)cc3)C2=O)cc(Cl)c1O	?	37	-22%	?	?	-22%
O=C(Nc1ccccc1F)c1ccc2c(c1)CCN2S(=O)(=O)c1ccccc1	14%	-69*	-8%	-2%	-28%	?
S=C(NCCCN1CCOCC1)N1CCN(c2cccc(Cl)c2)CC1	-20%	?	?	?	18µM*	?
Cc1ccc(C)n1NC(=O)c1ccccc1Cl	45µM*	8	11%	5%	?	-26%
CCN(CC)C(=O)CN1CCN(c2nc(C)c3c(c2C#N)CC(C)(C)OC3)CC1	-8%	.	.	.	.	.
O=C(CC1CCCN(c2cnn(CC3CC3)c(=O)c2)C1)N1CCSCC1 (centres undefined)	10%	.	.	.	.	.
COc1ccccc1NC(=O)Cn1c(SCC(=O)NCc2ccccc2)nc2ccccc21	-25%	.	.	.	?	-12%
CC(C)c1ccc(C(C(=O)NC2CCCC2)N(C(=O)c2cnccn2)c2cccs2)cc1 (centres undefined)	-21%	.	.	.	.	.
COc1ccc(-c2cc(C(=O)OCC(=O)c3c(N)n(C)c(=O)n(C)c3=O)c3ccccc3n2)cc1	-1%	-53*	12%	20%	1.6µM*	4.1µM*
CC(C)Sc1ccc2ccccc2n1	-40%	.	.	.	.	.
CCCCOc1ccc(C(=O)OC2CC(C)N(C)CC2C)cc1 (centres undefined)	-10%	-54*	?	?	16µM*	?
CCOc1ccccc1CNC(=O)[C@@]12CCCC[C@H]1N(CCOC)C(=O)CC2	27%	.	.	.	.	.
CCNC(=S)NNC(=O)c1cc(-c2cccc(OCC)c2)nc2ccccc12	-14%	-1	7%	?	10µM*	15µM*
